Measured values reported in PubChem BioAssay (NCATS).
Results filed as inconclusive are left out. Active and inactive are the calls of the source. Unless noted, the call rests on the fitted dose curve; in most records, active means well fitted curve in the direction sought with a large enough effect; inconclusive means small, poorly fitted or top-dose-only effect, or another doubt; inactive means no such curve, though single readings can be large; an effect the other way counts as inactive or inconclusive.

Assays:
[1] = target: Lysosomal acid glucosylceramidase (Homo sapiens) (UniProt P04062); experiment: Glucocerebrosidase-p2 (AID 348; in the data active means potency below about 10 µM; further: potency means the concentration at half of the fitted maximal effect); conditions: purified GBA, blue fluorogenic substrate, 40 min
Outline: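 Compounds titrated from 0.6 nM upwards against 0.2 nM enzyme in pH 5.9 citric acid/KH2PO4, taurocholate, tween-20; blue fluorogenic substrate 80 uM, 40 min room temperature, stopped and read Ex 365/Em 440 for AC50.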

[2] = AP1 Signaling Pathway (AID 357; active means well fitted curve in either direction with a large enough effect, not every such curve was filed as active;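 further: ME-180 reporter cells stimulated with EGF at its EC50 level; on the % scale 0 is the no-effect control and ±100 the full control effect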); conditions: ME-180 AP-1-bla reporter, EGF-induced, beta-lactamase ratio, 5 h; at 7.69 µM (top of the series) unless noted
Outline: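 Beta-lactamase reporter under AP-1 response element, ME-180 background. Stimulus: EC50 EGF. Compound exposure 5 h, 37 °C. Detection: CCF4, 2.5 h RT, 460/530 nm. Values: AC50 from titration.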

[3] = target: Cytochrome P450 1A2 (Homo sapiens) (UniProt P05177); experiment: p450-cyp1a2 (AID 410; calls by dose curve; further: potency means the concentration at half of the fitted maximal effect)
Outline: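 Human CYP1A2 (20nM) demethylated Luciferin-ME at its Km (100uM) in 100mM KPO4. After 10 min compound preincubation, NADPH regeneration ran the reaction 60 min at room temperature. Luciferin was read by luminescence, normalized to 57 uM furafylline.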

[4] = NFAT Signaling Pathway (AID 444; active means well fitted curve in either direction with a large enough effect, not every such curve was filed as active;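 further: carbachol stimulus at about its EC50 of 1 µM final; on the % scale 0 is the no-effect control and ±100 the full control effect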); conditions: Jurkat NFAT-bla M1, carbachol, beta-lactamase ratio, 5 h; at 7.69 µM (top of the series) unless noted
Outline: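 Read-out: CCF4 FRET ratio (460 nm/530 nm) after 1 h RT dye loading, used for %activity and AC50 from titration series. Cells: Jurkat NFAT-β-lactamase/M1 line, treated with compound plus 1 uM carbachol for 5 h, 37 °C.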

[5] = Stat Signaling Pathway (AID 446; active means well fitted curve in either direction with a large enough effect, not every such curve was filed as active;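 further: ME-180 cervical cancer cells given 40 pM IL-6 alongside compound; SIE-controlled beta-lactamase reporter measured as 460/530 nm FRET emission ratio; on the % scale 0 is the no-effect control and ±100 the full control effect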); conditions: ME-180 SIE beta-lactamase reporter, IL-6 stimulated, 5 h; at 7.69 µM (top of the series) unless noted
Outline: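 ME-180 SIE-bla cells; overnight plating; cpd + IL-6 40 pM, 5 h, 37 C; LiveBLAzer 2.5 h RT; 460/530 nm emission ratio. Normalized to 300 pM IL-6 and 125 nM JAK inhibitor controls.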

[6] = target: Glucocorticoid receptor (Homo sapiens) (UniProt P04150); experiment: GR-GFP Redistribution (AID 450;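 active means compounds whose dose series gives a full or clear partial fitted curve of increased nuclear translocation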; further: potency means the concentration at half of the fitted maximal effect); conditions: U2OS GR-GFP nuclear translocation, laser cytometry, 2 h
[7] = target: Glucocorticoid receptor (Homo sapiens) (UniProt P04150); experiment: GR-EFC Redistribution (AID 451; calls by dose curve; further: potency means the concentration at half of the fitted maximal effect); conditions: CHO-K1 GR-EFC translocation, beta-gal luminescence, 2 h
Outline: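 Translocation of GR-ED fusion to nuclear EA restores b-gal, read by luminescence after 1 h room-temperature detection. Engineered CHO-K1 biosensor cells, 1,000/well, exposed 2 h at 37 C to titrations up to 46 uM final.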

[8] = target: Mitogen-activated protein kinase 10 (Mus musculus) (UniProt Q61831); experiment: JNK3 AlphaScreen Assay (AID 530; active means well fitted curve in either direction with a large enough effect, not every such curve was filed as active;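 further: kinase came from lysate of stimulated human HepG2 cells; signal reports phosphorylation of biotinylated GST-cJun 1-79 at Ser73 with 10 µM ATP; on the % scale 0 is the no-effect control and ±100 the full control effect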)
Outline: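 Room-temperature AlphaScreen kinase assay; pre-activated HepG2 lysate as JNK3 source, biotin-GST-cJun(1-79) substrate, 10 uM ATP, compound 15 min preincubation.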

[9] = target: 3',5'-cyclic-AMP phosphodiesterase 4B (Homo sapiens) (UniProt Q07343); experiment: qHTS Assay for Inhibitors of PDE-IV (AID 607; active means well fitted activation curve with a large enough effect in the main read-out, with a control signal flat, not every such curve was filed as active; further: % of control where 0% means no effect)
Outline: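 ACTOne HEK293 cells carry a modified cAMP-gated CNG channel and express endogenous PDE4; plated 1000 cells/well, compounds up to 22.9 uM final. Membrane-potential dye fluorescence (ex 535/em 590) was read; parental cells received 10 uM forskolin + 100 uM RO 20-1724.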

[10] = target: Cytochrome P450 3A4 (Homo sapiens) (UniProt P08684); experiment: qHTS Assay for Activators of Cytochrome P450 3A4 (AID 885); further: nearly all actives have a fitted effect of over 65% in size
Outline: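 20nM CYP3A4 + 25uM Luciferin-PPXE (=KM), 200mM KPO4; cpd 10 min RT; NADPH regen, 60 min RT; stop w/ detection buffer, 20 min; luminescence. Normalized to 57 uM ketoconazole.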

[11] = Primary qHTS for small molecule stabilizers of the endoplasmic reticulum resident proteome: Secreted ER Calcium Modulated Protein (SERCaMP) assay (AID 1508630); further: on the % scale 0 is the no-effect control and ±100 the full control effect
Outline: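 GLuc-SERCaMP-expressing SH-SY5Y cells, pretreated 16 h with compound, are challenged with thapsigargin to empty ER calcium stores; after 4 h, coelenterazine is added directly to the medium and luminescence is imaged.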

[12] = target: Rap guanine nucleotide exchange factor 3 (Homo sapiens) (UniProt O95398); experiment: Confirmatory qHTS for antagonist of cAMP-regulated guanine nucleotide exchange factor 3 (EPAC1) (AID 1645880); further: nearly all actives have a fitted effect of over 55% in size; further: potency means the concentration at half of the fitted maximal effect;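 on activity, negative = inhibition: plate controls were DMSO only for no effect and full effect of the ATA control for full effect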
Outline: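 Nucleotide exchange uses 100 nM EPAC1, 250 nM RAP1B-BODIPY-GDP and 50 uM GDP, with compounds in a concentration-titration series. After 5 min at room temperature, fluorescence (480 nm ex/540 nm em) is read every 5 min for 30 min. Data are normalized to control ATA and DMSO.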

[13] = target: Rap guanine nucleotide exchange factor 3 (Homo sapiens) (UniProt O95398); experiment: Confirmatory qHTS for agonist of cAMP-regulated guanine nucleotide exchange factor 3 (EPAC1) (AID 1645881); further: nearly all actives have a fitted effect of over 75% in size; further: potency means the concentration at half of the fitted maximal effect;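 on activation: EPAC1 catalysed release of BODIPY-GDP from Rap1B seen as fluorescence loss; 100% = effect of cAMP agonist control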
[14] = target: Rap guanine nucleotide exchange factor 4 (Homo sapiens) (UniProt Q8WZA2); experiment: Confirmatory qHTS for agonist of cAMP-regulated guanine nucleotide exchange factor 4 (EPAC2) (AID 1645884);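 further: nucleotide exchange releases bodipy-GDP from Rap1 and this lowers its fluorescence; nearly all actives have a fitted effect of over 65% in size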; further: potency means the concentration at half of the fitted maximal effect
[15] = target: Rap guanine nucleotide exchange factor 4 (Homo sapiens) (UniProt Q8WZA2); experiment: Confirmatory qHTS for antagonist of cAMP-regulated guanine nucleotide exchange factor 4 (EPAC2) (AID 1645885); further: on the % scale 0 is the no-effect control and ±100 the full control effect; nearly all actives have a fitted effect of over 25% in size
[16] = qHTS Assay for Lipid Storage Modulators (AID 1519; calls by dose curve); conditions: Drosophila S3 cells, BODIPY lipid droplet/cell ratio, laser cytometry, cells loaded with oleic acid; for activity change, negative = inhibition: at 57.5 µM (top of the series)
Outline: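 Cells seeded at 5,000 per well were treated with compounds over a concentration series and loaded with oleic acid (400 uM, as added). Lipid droplet fluorescence (488 nm excitation, 500-530 nm channel) was read by laser-scanning cytometry and normalized to 20 uM Triacsin C.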

[17] = target: Dual specificity protein kinase CLK4 (Homo sapiens) (UniProt Q9HAZ1); experiment: qHTS Assay for Inhibitors of CDC-like Kinase 4 (Kinase-Glo Assay) (AID 1770); further: nearly all actives have a fitted effect of over 65% in size; further: potency means the concentration at half of the fitted maximal effect
Outline: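 Clk4 25 nM, RS peptide 100 uM, ATP 1 uM, pH 7.5 Tris, 10 mM MgCl2, 2.5 mM DTT; 4.5 h RT; ATP depletion read by Kinase-Glo luminescence.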

[18] = target: Dual specificity protein kinase CLK4 (Homo sapiens) (UniProt Q9HAZ1); experiment: qHTS Assay for Inhibitors of CDC-like Kinase 4 (ADP-Glo Assay) (AID 1771); further: on the % scale 0 is the no-effect control and ±100 the full control effect; nearly all actives have a fitted effect of over 70% in size
Outline: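 Clk4 (25 nM) was incubated 1 hr at room temperature with 100 uM RS repeat peptide and 1 uM ATP in buffer with 2 mM MgCl2, 0.5 mM EGTA, 2.5 mM DTT. ADP formed was quantified by ADP-Glo luminescence.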

[19] = target: Dual specificity protein kinase CLK4 (Homo sapiens) (UniProt Q9HAZ1); experiment: qHTS Assay for Inhibitors of CDC-like Kinase 4 (ADP-FP Assay) (AID 1795);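 further: recombinant human CLK4 phosphorylating RS repeat peptide at 1 µM ATP; on the % scale 0 is the no-effect control and ±100 the full control effect; nearly all actives have a fitted effect of over 60% in size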
Outline: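 Kinase activity was followed as ADP output, converted from fluorescence polarization with a calibration curve. Reactions ran one hour at low ATP (1 uM) with RS peptide substrate.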

[20] = target: Ubiquitin carboxyl-terminal hydrolase 1 (Homo sapiens) (UniProt O94782); experiment: Inhibitors of USP1/UAF1: Pilot qHTS (AID 504865);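 further: rhodamine fluorescence freed from ubiquitin-rhodamine substrate followed over time; top concentration of the series differs between compounds; on the % scale 0 is the no-effect control and ±100 the full control effect; nearly all actives have a fitted effect of over 35% in size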
Outline: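 Enzyme-free wells gave the negative control, while test wells held 1nM USP1/UAF1 preincubated with compound for 15 min at room temperature. Ub-Rho at 150nM final started the reaction, and fluorescence at 480/540 nm was recorded kinetically.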

[21] = measured here: cell count channel max response
[22] = measured here: lipid channel max response

Chain of Cytochrome P450 3A4 (Homo sapiens) (P08684 whole entry, looked up): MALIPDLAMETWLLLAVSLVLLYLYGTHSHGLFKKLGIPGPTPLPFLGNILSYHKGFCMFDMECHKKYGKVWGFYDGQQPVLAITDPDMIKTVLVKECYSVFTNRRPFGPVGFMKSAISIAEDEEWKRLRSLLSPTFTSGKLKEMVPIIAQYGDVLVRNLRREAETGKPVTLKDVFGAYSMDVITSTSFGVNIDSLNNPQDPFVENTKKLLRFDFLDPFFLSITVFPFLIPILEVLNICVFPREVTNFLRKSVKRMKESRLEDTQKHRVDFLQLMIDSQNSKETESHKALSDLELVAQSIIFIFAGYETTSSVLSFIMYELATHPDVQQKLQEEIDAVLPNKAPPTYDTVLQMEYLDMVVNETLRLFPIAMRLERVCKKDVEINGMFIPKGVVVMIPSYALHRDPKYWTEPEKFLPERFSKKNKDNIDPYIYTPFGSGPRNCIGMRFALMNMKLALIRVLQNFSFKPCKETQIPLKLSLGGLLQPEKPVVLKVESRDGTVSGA
Chain of Rap guanine nucleotide exchange factor 3 (Homo sapiens) (O95398 whole entry, looked up): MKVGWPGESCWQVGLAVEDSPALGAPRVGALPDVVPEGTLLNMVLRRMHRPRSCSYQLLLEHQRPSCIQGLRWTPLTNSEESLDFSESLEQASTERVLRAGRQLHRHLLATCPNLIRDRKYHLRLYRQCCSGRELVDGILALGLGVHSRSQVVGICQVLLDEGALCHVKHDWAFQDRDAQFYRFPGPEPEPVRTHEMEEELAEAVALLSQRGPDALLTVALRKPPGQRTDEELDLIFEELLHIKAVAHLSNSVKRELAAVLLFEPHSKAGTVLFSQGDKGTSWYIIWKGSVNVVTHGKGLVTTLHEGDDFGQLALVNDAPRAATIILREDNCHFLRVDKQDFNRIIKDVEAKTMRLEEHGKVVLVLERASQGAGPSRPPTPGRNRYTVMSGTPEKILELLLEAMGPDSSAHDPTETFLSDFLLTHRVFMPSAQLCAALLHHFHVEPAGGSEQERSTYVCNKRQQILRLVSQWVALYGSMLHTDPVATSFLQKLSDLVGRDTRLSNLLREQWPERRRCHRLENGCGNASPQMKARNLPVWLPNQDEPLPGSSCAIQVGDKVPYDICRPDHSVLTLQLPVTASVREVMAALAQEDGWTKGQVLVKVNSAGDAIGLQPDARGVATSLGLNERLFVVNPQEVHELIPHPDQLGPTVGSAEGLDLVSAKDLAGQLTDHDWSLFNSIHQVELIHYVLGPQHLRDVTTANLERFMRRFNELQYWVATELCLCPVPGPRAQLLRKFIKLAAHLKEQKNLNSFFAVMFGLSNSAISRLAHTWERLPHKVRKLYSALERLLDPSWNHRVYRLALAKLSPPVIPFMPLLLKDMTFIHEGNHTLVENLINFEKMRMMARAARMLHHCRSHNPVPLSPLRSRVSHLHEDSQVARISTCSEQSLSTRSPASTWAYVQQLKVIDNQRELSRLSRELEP
Chain of 3',5'-cyclic-AMP phosphodiesterase 4B (Homo sapiens) (Q07343 whole entry, looked up): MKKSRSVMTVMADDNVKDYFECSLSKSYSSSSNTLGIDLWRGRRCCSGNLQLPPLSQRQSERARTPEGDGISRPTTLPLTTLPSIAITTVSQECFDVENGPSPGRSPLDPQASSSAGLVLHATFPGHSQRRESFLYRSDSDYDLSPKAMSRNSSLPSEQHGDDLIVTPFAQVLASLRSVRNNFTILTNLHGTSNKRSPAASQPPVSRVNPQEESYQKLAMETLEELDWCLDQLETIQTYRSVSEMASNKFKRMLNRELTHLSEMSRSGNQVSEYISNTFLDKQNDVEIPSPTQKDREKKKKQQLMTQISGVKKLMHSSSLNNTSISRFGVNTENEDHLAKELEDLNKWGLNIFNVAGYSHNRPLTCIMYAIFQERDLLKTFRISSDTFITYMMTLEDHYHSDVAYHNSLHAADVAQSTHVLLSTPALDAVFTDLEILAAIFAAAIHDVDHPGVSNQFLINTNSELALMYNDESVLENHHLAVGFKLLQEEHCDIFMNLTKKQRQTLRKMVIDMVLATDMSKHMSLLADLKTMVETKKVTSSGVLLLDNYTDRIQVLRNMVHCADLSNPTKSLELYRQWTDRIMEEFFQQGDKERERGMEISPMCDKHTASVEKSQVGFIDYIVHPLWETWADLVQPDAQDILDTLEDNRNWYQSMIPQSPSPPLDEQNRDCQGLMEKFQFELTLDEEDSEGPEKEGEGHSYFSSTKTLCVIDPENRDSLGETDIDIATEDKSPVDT
Chain of Rap guanine nucleotide exchange factor 4 (Homo sapiens) (Q8WZA2 whole entry, looked up): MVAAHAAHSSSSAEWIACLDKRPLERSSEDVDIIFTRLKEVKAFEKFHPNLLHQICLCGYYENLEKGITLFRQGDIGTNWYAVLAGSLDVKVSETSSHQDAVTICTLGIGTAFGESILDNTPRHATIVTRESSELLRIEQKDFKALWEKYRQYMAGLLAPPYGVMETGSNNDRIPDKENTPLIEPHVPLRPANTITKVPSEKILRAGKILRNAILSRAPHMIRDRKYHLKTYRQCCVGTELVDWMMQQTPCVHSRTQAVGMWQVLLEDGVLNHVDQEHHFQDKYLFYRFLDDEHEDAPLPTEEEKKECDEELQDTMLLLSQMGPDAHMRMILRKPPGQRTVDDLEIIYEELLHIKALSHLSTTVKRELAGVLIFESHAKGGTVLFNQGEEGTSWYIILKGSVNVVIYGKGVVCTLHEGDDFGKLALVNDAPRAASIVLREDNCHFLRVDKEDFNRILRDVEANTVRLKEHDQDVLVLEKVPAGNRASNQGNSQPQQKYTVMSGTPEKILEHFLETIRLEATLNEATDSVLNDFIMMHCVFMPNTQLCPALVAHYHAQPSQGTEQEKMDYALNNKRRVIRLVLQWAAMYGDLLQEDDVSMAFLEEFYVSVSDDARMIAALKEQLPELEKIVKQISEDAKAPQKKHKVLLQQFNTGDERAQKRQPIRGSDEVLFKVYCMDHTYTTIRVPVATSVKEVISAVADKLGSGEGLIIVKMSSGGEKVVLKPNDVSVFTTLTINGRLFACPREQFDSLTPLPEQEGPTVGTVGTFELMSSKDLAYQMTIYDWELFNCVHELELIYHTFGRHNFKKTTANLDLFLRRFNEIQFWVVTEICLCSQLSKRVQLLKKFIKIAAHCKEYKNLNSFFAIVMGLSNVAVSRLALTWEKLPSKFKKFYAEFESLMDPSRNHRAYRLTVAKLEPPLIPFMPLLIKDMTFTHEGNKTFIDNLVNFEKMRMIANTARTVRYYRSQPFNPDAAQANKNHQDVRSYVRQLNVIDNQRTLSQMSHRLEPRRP
Chain of Cytochrome P450 1A2 (Homo sapiens) (P05177 whole entry, looked up): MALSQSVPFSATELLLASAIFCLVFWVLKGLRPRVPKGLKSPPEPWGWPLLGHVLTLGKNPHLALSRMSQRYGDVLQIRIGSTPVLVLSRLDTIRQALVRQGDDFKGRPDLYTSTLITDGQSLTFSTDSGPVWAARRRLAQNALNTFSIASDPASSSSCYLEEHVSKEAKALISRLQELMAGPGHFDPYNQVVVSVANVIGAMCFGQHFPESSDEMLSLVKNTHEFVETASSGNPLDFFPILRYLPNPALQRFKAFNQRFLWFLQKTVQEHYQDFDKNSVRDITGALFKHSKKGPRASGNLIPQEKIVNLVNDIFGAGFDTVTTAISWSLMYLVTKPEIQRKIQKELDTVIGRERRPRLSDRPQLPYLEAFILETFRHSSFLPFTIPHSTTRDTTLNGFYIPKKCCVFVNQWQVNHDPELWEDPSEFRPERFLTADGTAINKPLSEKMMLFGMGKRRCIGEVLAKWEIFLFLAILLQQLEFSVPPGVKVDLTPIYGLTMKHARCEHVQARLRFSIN
Chain of Glucocorticoid receptor (Homo sapiens) (P04150 whole entry, looked up, the tested form may be a part): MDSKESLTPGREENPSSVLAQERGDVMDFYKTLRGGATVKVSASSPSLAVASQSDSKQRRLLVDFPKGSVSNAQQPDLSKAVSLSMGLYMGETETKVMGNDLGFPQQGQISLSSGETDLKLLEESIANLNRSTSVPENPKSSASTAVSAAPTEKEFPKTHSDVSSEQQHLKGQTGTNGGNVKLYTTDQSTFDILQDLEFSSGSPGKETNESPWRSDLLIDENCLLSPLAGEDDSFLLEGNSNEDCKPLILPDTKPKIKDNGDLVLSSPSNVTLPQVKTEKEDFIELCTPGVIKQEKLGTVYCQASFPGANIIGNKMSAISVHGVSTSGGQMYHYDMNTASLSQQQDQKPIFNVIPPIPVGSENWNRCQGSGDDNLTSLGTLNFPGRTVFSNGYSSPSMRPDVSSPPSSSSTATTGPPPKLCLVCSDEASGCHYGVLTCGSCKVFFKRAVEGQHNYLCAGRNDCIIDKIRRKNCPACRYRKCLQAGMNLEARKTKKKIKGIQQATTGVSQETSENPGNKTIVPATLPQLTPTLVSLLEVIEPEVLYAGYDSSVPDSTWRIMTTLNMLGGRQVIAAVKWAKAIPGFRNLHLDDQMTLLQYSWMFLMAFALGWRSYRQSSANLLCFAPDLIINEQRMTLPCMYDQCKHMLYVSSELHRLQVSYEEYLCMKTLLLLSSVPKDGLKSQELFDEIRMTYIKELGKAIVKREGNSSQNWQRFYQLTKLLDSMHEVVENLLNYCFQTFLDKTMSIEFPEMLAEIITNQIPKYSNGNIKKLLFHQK
Chain of Lysosomal acid glucosylceramidase (Homo sapiens) (P04062 whole entry, looked up): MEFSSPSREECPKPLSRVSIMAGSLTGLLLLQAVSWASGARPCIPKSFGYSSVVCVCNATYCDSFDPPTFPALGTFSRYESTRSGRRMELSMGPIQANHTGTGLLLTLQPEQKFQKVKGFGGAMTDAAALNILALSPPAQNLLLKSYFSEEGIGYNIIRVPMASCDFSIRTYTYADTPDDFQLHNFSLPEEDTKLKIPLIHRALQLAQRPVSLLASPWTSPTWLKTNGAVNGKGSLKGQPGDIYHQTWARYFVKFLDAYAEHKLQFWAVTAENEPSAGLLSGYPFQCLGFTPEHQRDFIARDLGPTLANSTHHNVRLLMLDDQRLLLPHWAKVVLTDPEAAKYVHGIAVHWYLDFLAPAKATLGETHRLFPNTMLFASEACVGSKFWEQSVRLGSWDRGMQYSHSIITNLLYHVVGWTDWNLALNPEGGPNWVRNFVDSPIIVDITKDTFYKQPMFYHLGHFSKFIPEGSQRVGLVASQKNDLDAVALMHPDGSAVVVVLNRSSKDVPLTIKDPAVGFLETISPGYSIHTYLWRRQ

COCCn1c(=O)c(-c2ccc(OC)cc2)nc2cnc(Nc3cccc(OC)c3)nc21
active: Potency [3] 10 µM | Potency [13] 70.6 µM | Potency [14] 70.6 µM
inactive: Potency [1] > 11.4 µM | activity change, negative = inhibition [2] -2.99% | activity change, negative = inhibition [4] -5.57% | activity, negative = inhibition [5] 3.6% | Potency [6] > 9.22 µM | Potency [7] > 46 µM | Potency [8] | Potency [9] | Potency [10] | outcome [11] | Potency [12] | Potency [15]

OC[C@H]1O[C@@H](n2cnc3c(NCc4ccco4)ncnc32)[C@H](O)[C@@H]1O
-12.6%: max response [16, 21]
inactive: activity change, negative = inhibition [16] -9.06% | outcome [11]
-19.8%: max response [16, 22]

COc1cccc(Nc2ncc3nc(-c4cn(C)c5ccccc45)c(=O)n(C[C@H]4CCCO4)c3n2)c1
inactive: Potency [1] > 11.4 µM | activity change, negative = inhibition [2] -25.8% | activity change, negative = inhibition [4] -1.76% | activity, negative = inhibition [5] 8.32% | Potency [6] > 9.22 µM | Potency [7] > 46 µM | Potency [8] | Potency [9] | Potency [17] | Potency [18] | Potency [19] | outcome [11] | Potency [12] | Potency [13] | Potency [14] | Potency [15]

Cn1c(=O)c(CCc2ccccc2)nc2cnc(Oc3ccccc3)nc21
inactive: Potency [1] > 11.4 µM | activity change, negative = inhibition [2] -15.2% | activity change, negative = inhibition [4] -7.88% | activity, negative = inhibition [5] -2.24% | Potency [6] > 9.22 µM | Potency [7] > 46 µM | Potency [8] | Potency [9] | outcome [11] | Potency [12] | Potency [13] | Potency [14] | Potency [15]

CCCCCc1c2c(cc(O)c1C(=O)O)OC(=O)c1cc(C(=O)CCCC)c(OC)cc1O2
inactive: outcome [11] | Potency [13] | Potency [14]
active: Potency [12] 42.6 µM

COc1ccc(CNc2ncnc3ccc(-c4c(C)noc4C)cc23)c(OC)c1
active: Potency [3] 15.8 µM | Potency [17] 10 µM
inactive: Potency [1] > 11.4 µM | Potency [6] > 46 µM | Potency [7] > 46 µM | Potency [8] | Potency [10] | Potency [19] | Potency [20] | outcome [11] | Potency [12] | Potency [13] | Potency [14] | Potency [15]

CS(=O)(=O)Nc1cccc(-c2ccc3ncnc(NCc4cccnc4)c3c2)c1
2.04%: max response [16, 21]
active: Potency [3] 0.316 µM
inactive: activity, negative = inhibition [5] -6% | Potency [6] > 46 µM | Potency [7] > 46 µM | Potency [8] | Potency [9] | Potency [10] | activity change, negative = inhibition [16] 10.4% | Potency [20] | outcome [11]
13.1%: max response [16, 22]

CN(C)c1ncc2nc(CCc3ccccc3)c(=O)n(Cc3ccc(F)cc3)c2n1
inactive: Potency [1] > 11.4 µM | activity change, negative = inhibition [2] 8.4% | activity change, negative = inhibition [4] -4.39% | activity, negative = inhibition [5] 13.2% | Potency [6] > 9.22 µM | Potency [7] > 46 µM | Potency [9] | Potency [10] | outcome [11] | Potency [12] | Potency [13] | Potency [14] | Potency [15]
active: Potency [3] 10 µM
